# Data as given in PubChem BioAssay AID1347415 (National Center for Advancing Translational Sciences (NCATS), 2020).
# Inconclusive results are not listed. Active and inactive are the calls of the source. Calls come from the whole dose curve; as a rule, active = well fitted inhibition curve with a large enough effect; inconclusive = small, poorly fitted or top-dose-only effect; inactive = no such curve, though single readings can be large or run the other way.
# Assay: qHTS to identify inhibitors of the type 1 interferon - major histocompatibility complex class I in skeletal muscle: tertiary screen by RT-qPCR
# Settings: C25cl48 human myoblasts, IFN-beta, HLA-B RT-qPCR, 24 h; series mostly up to 49.8 µM; activity change, negative = inhibition: at the top concentration
# Source text: Assay Submitter (PI): Travis B. Kinder Ph.D. & James Inglese Ph.D. Assay Development and Screening Technology Laboratory (ADST) National Center for Advancing Translational Sciences (NCATS), Rockville, MD National Institute of Health (NIH), Bethesda, Maryland Idiopathic inflammatory myopathies, collectively referred to as myositis, are a group of rare autoimmune diseases characterized by skeletal muscle inflammation, weakness, and usually accompanied by systemic pathologies of the skin, lungs, or vasculature. Current immunosuppressive therapies and glucocorticoids are often not curative and are accompanied by harsh side effects, especially in children with juvenile myositis. We initiated a drug repurposing and development program to identify more targeted, less toxic therapeutics to treat myositis. Although its cause is not known, muscle from a subset of patients have an abundance of the inflammatory type 1 interferon (IFN) and a down-stream product major histocompatibility complex class I (MHC class I), which are both thought to contribute to damage and weakness. We conducted quantitative high throughput screening (qHTS) on 6,576 compounds (4,679 unique) through a series of cell-based assays to identify those that inhibit the IFN-stimulated expression of MHC class I in muscle precursor cells (myoblasts). The compound identification and evaluation strategy utilized a primary screen with reporter-tagged MHC class I in genome-engineered myoblasts, ATP content counter screen for viability, HLA-ABC immunofluorescence secondary screen, and HLA-B RT-qPCR tertiary screen. To determine if active compounds identified by qHTS in HLA-B HiBit reporter cells, and confirmed by HLA-ABC immunofluorescence, can inhibit the transcription of HLA-B mRNA, compounds were assayed by RT-qPCR. Briefly, 62 compounds identified from primary, counter, and secondary screening as inhibitory with minimal cytotoxicity were dispensed into 384-well plates using acoustic dispensing in a 6-point, 1:7 titration with a high final concentration of 10 uM. Normal immortalized human myoblasts C25cl48 were added to the plate with 4.0 ng/ml human IFN-beta for 24 hours, and cells were harvested and assayed by the Cells-to-Ct kit with TaqMan assays (Thermo Fisher).
# PROTOCOL TABLE (as described by Inglese et al., 2007) SEQUENCE No. (e.g., 1, 2, 3, etc.); […] (e.g., Cells, Incubation, Reagent, etc.); VALUE; DESCRIPTION 0; Compounds; 150 nl; Follow-up compounds dispensed at 150 nl/well with Labcyte Echo 655 acoustic dispenser into one Corning white/clear bottom, high base TC 384-well plates (3765) 1a; Cells; 30 uL; Using a p200 manual pipette, seed 780 cells/well into 1 plate in 30 ul/well of iHSKM growth medium without dexamethasone into columns wells A1-A6. […]
Structure (SMILES),"activity change, negative = inhibition",Potency
CC(C)[C@]12O[C@H]1[C@@H]1O[C@@]13[C@@]1(C)CCC4=C(COC4=O)[C@@H]1C[C@@H]1O[C@@]13C2=O,-132% (inactive),
C[C@@H]1O[C@@H](O[C@@H]2C=C3CC[C@@H]4[C@H](CC[C@]5(C)[C@@H](c6ccc(=O)oc6)CC[C@]45O)[C@@]3(C)CC2)[C@H](O)[C@H](O)[C@H]1O,-8.47% (inactive),
C[C@@H]1O[C@@H](O[C@H]2C[C@@H](O)[C@]3(CO)[C@H]4[C@H](O)C[C@]5(C)[C@@H](C6=CC(=O)OC6)CC[C@]5(O)[C@@H]4CC[C@]3(O)C2)[C@H](O)[C@H](O)[C@H]1O,-14.7% (inactive),
COc1cccc2c1C(=O)c1c(O)c3c(c(O)c1C2=O)C[C@@](O)(C(=O)CO)CC3OC1CC(N2CCOC(OC)C2)C(O)C(C)O1 (stereo not given in full),,92.4 nM (active)
Cc1[nH]nc2ccc(-c3cncc(OC[C@@H](N)Cc4c[nH]c5ccccc45)c3)cc12,,207 nM (active)
